Data: PubChem BioAssay (Tox21)
Inconclusive results are not listed. Calls of active or inactive are those of the source. Unless noted, calls follow the shape of the dose curve; as a rule, active = well fitted curve in the direction sought with a large enough effect in the repeat runs; inconclusive = weak or mixed curves; inactive = no such curve, though single readings can be large; an effect the other way counts as inactive or inconclusive.

Columns and labels:
[1] = qHTS assay for small molecule agonists of the p53 signaling pathway (AID 651631; calls by dose curve; also: nearly all actives have a fitted effect of over 15% in size)
Outline: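 Read-out is beta-lactamase FRET fluorescence measured 2 h after substrate addition at room temperature, in HCT-116 cells with a p53 response element-driven reporter exposed to compounds for 16 h at 37 °C.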

[2] = qHTS assay for small molecules that induce genotoxicity in human embryonic kidney cells expressing luciferase-tagged ATAD5 (AID 651632); also: nearly all actives have a fitted effect of over 15% in size
Outline: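 Reporter cells (HEK293T) express luciferase-tagged ATAD5, a protein that accumulates after DNA damage. Treat 16 hr at 37C/5% CO2, add Amplite, wait 30 min at RT, and read luminescence.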

[3] = qHTS assay for small molecule agonists of the p53 signaling pathway - cell viability (AID 651633; calls by dose curve;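 also: p53RE-bla HCT reporter cells with a stable beta-lactamase p53 reporter; series mostly up to about 83 µM; nearly all actives have a fitted effect of over 30% in size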)
Outline: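 p53RE-bla cells were treated with compound for 16 hours at 37 C. Cytotoxicity was then measured as CellTiter-Glo luminescence after 30 min at room temperature.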

[4] = qHTS assay for small molecules that induce genotoxicity in human embryonic kidney cells expressing luciferase-tagged ATAD5 - cell viability (AID 651634; calls by dose curve; also: nearly all actives have a fitted effect of over 25% in size)
Outline: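 Seeding of 2,000 HEK293T ATAD5-luciferase cells per well preceded pin-tool compound transfer. Plates sat 15.5 hr at 37C under 5% CO2, then fluorescence was read after 30 min with CellTiter-Fluor.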

[5] = qHTS assay for small molecule disruptors of the mitochondrial membrane potential - cell viability (AID 720634; calls by dose curve;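 also: human HepG2 liver cancer cells; series mostly up to about 83 µM; nearly all actives have a fitted effect of over 20% in size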)
Outline: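 Measuring cytotoxicity alongside mitochondrial potential, the screen quantified ATP by luminescence in HepG2 cells after 1 hr compound incubation and a 30 min room-temperature CellTiter-Glo step.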

[6] = qHTS assay to test for compound auto fluorescence at 590 nm (red) in HepG2 cells (AID 720674)
Outline: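 Fluorescence at 590 nm emission following 540 nm excitation was recorded from HepG2 wells one hour after compound transfer, with DMSO-only wells as vehicle and Rose Bengal sodium equivalency as the scale.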

[7] = qHTS assay to test for compound auto fluorescence at 535 nm (green) in HepG2 cells (AID 720675)
[8] = qHTS assay to test for compound auto fluorescence at 460 nm (blue) in HEK293 cells (AID 720678)
Outline: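 Blue read-out at excitation 405 nm and emission 460 nm follows overnight compound exposure of HEK293 cells at 37C in 5% CO2. Activity is given as auto fluorescence equivalency to triamterene.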

[9] = qHTS assay to test for compound auto fluorescence at 590 nm (red) in HEK293 cells (AID 720679)
Outline: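 Red channel, Ex/Em 540/590nm; signal expressed as equivalency to Rose Bengal sodium. HEK293, 2,000 cells/well, 10% dialyzed FBS; 23 nL compound pinned after 4-5 hr attachment; overnight 37C/5% CO2 before reading.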

[10] = qHTS assay to test for compound auto fluorescence at 535 nm (green) in HEK293 cells (AID 720680)
[11] = qHTS assay to test for compound auto fluorescence at 460 nm (blue) in HEK293 cell free culture (AID 720681)
Outline: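 Compounds were added to cell-free DMEM with 10% FBS and fluorescence read directly. The blue channel used 405 nm excitation and 460 nm emission, with triamterene as the reference fluorophore.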

[12] = qHTS assay to test for compound auto fluorescence at 535 nm (green) in HEK293 cell free culture (AID 720682)
Outline: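 Fluorescein serves as the green reference fluorophore; each compound's intrinsic emission at 535 nm (excitation 485 nm) is reported as an equivalent amount of that dye, measured in serum-containing DMEM without cells.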

[13] = qHTS assay to test for compound auto fluorescence at 590 nm (red) in HEK293 cell free culture (AID 720683)
Outline: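 Cell-free wells of DMEM with 10% FBS received compound, and intrinsic fluorescence was read at excitation/emission 540/590 nm. Values expressed as equivalence to Rose Bengal sodium.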

[14] = qHTS assay to test for compound auto fluorescence at 590 nm (red) in HepG2 cell free culture (AID 720684)
Outline: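 Compound was pinned into wells holding MEM with 10% FBS and no cells, and red fluorescence was read at Ex/Em 540/590 nm. Signal is expressed as auto fluorescence equivalency relative to Rose Bengal sodium.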

[15] = qHTS assay to test for compound auto fluorescence at 460 nm (blue) in HepG2 cell free culture (AID 720685)
Outline: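 Compound (23 nL) or DMSO pinned into cell-free MEM with 10% FBS; blue fluorescence read at 405/460 nm excitation/emission, expressed as auto-fluorescence equivalency to triamterene.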

[16] = qHTS assay to test for compound auto fluorescence at 535 nm (green) in HepG2 cell free culture (AID 720686)
[17] = qHTS assay to test for compound auto fluorescence at 460 nm (blue) in HepG2 cells (AID 720687)
Outline: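 HepG2 cells in MEM with 10% FBS, attached overnight at 37 C, were exposed to compound or DMSO for 1 hr at 37 C, 5% CO2. Blue fluorescence was read at 405/460 nm, with triamterene as reference fluorophore.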

[18] = qHTS assay to identify small molecule antagonists of the glucocorticoid receptor (GR) signaling pathway - cell viability counter screen (AID 720693); also: nearly all actives have a fitted effect of over 55% in size
[19] = qHTS assay for identifying genotoxic compounds that show differential cytotoxicity against isogenic chicken DT40 cell lines with known DNA damage response pathways - Rev3 mutant cell line (AID 743014); also: nearly all actives have a fitted effect of over 55% in size
[20] = qHTS assay for identifying genotoxic compounds that show differential cytotoxicity against isogenic chicken DT40 cell lines with known DNA damage response pathways - Rad54/Ku70 mutant cell line (AID 743015); also: nearly all actives have a fitted effect of over 60% in size
[21] = qHTS assay to identify small molecule antagonists of the androgen receptor (AR) signaling pathway - cell viability counter screen (AID 743033; also: nearly all actives have a fitted effect of over 45% in size)
[22] = qHTS assay to identify small molecule antagonists of the androgen receptor (AR) signaling pathway using the MDA cell line - cell viability counter screen (AID 743041; also: nearly all actives have a fitted effect of over 45% in size)
Outline: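 MDA-kb2 AR-luc cells (MMTV-luciferase, AR/GR responsive) treated with compounds plus R1881 agonist for 16 h at 37C. CellTiter-Fluor added at 15.5 h; fluorescence read after 30 min in the same wells.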

[23] = molecular target: Estrogen receptor (Homo sapiens) (UniProt P03372); experiment: qHTS assay to identify small molecule antagonists of the estrogen receptor alpha (ER-alpha) signaling pathway (AID 743069; active = well fitted curve in the direction sought with a large enough effect in the signal ratio in the repeat runs, not every such curve was filed as active; the % refers to the signal ratio)
Sequence of Estrogen receptor (Homo sapiens) (P03372 whole entry, looked up): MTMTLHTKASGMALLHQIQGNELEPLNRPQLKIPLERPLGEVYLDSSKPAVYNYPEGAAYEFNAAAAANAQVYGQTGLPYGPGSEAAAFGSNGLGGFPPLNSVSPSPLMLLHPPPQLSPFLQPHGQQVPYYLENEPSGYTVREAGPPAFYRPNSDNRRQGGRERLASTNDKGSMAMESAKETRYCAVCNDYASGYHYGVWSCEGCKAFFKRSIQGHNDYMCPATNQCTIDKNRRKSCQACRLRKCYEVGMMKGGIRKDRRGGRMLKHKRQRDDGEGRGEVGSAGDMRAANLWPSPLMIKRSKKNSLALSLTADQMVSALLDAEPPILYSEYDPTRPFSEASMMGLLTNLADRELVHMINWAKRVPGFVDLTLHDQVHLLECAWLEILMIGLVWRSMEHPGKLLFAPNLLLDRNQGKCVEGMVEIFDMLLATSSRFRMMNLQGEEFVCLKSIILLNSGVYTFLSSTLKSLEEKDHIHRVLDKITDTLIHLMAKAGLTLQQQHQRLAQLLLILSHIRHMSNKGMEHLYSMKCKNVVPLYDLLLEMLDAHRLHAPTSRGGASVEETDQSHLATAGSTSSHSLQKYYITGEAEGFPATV
Outline: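 HEK293 ER-alpha-UAS-bla GripTite cells, held overnight in 2% charcoal-stripped FBS, 5,000 cells/well, preincubated 4 h, then compound plus 17beta-estradiol for 18 h at 37C. Beta-lactamase read by LiveBLAzer B/G FRET substrate, 2 h at room temperature.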

[24] = qHTS assay to identify small molecule antagonists of the estrogen receptor alpha (ER-alpha) signaling pathway - cell viability counter screen (AID 743074; calls by dose curve;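 also: HEK293 cells carrying ER-alpha-UAS-bla reporter stimulated with 17beta-estradiol; nearly all actives have a fitted effect of over 45% in size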)
[25] = molecular target: Estrogen receptor (Homo sapiens) (UniProt P03372); experiment: qHTS assay to identify small molecule agonists of the estrogen receptor alpha (ER-alpha) signaling pathway (AID 743075; calls by dose curve)
[26] = molecular target: Estrogen receptor (Homo sapiens) (UniProt P03372); experiment: qHTS assay to identify small molecule agonists of the estrogen receptor alpha (ER-alpha) signaling pathway using the BG1 cell line (AID 743079); also: nearly all actives have a fitted effect of over 20% in size
[27] = qHTS assay to identify small molecule antagonists of the estrogen receptor alpha (ER-alpha) signaling pathway using the BG1 cell line (AID 743080; calls by dose curve;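 also: BG1 cells stimulated with 17beta-estradiol alongside compound; series mostly up to about 70 µM; nearly all actives have a fitted effect of over 25% in size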)
Outline: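 Luminescence from a 4×ERE-luciferase reporter in BG1-Luc-4E2 cells served as read-out. Cells, pre-cultured 5 days in stripped-serum phenol-red-free medium, were exposed to compound with 17beta-estradiol co-stimulation for 21.5 h at 37 C.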

[28] = qHTS assay to identify small molecule antagonists of the estrogen receptor alpha (ER-alpha) signaling pathway using the BG1 cell line - cell viability counter screen (AID 743081);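 also: compound given together with 17beta-estradiol as the ER stimulus; series mostly up to about 70 µM; nearly all actives have a fitted effect of over 45% in size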
[29] = qHTS assay to identify aromatase inhibitors - cell viability counter screen (AID 743084);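 also: cells stimulated with testosterone during compound exposure; nearly all actives have a fitted effect of over 55% in size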
[30] = molecular target: Aryl hydrocarbon receptor (Homo sapiens) (UniProt P35869); experiment: qHTS assay to identify small molecule that activate the aryl hydrocarbon receptor (AhR) signaling pathway (AID 743085);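 also: HG2L7.5c1 human HepG2 liver cells with stably integrated DRE-driven firefly reporter; series mostly up to about 70 µM; nearly all actives have a fitted effect of over 15% in size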
Sequence of Aryl hydrocarbon receptor (Homo sapiens) (P35869 whole entry, looked up): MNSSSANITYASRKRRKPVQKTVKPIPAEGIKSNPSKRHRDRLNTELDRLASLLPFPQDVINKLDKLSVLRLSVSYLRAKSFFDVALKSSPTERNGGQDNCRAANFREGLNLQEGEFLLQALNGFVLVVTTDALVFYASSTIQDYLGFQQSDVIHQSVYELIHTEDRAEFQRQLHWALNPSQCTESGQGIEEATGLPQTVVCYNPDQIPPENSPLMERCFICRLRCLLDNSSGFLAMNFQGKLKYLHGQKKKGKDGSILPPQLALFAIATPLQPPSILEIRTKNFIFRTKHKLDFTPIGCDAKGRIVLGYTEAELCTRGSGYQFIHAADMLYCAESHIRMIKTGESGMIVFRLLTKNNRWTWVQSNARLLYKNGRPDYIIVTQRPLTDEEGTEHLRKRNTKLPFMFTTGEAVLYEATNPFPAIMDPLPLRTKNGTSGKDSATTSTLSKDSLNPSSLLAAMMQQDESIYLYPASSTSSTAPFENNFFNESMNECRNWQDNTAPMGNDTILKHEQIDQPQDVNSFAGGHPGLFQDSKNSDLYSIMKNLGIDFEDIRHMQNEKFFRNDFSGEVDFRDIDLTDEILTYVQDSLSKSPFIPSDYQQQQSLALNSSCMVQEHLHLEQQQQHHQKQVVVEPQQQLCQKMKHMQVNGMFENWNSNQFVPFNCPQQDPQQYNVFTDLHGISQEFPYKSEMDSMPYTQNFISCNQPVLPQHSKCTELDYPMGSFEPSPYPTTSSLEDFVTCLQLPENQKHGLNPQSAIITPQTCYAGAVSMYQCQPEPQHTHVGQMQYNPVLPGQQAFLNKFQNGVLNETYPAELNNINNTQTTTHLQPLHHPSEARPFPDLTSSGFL
Outline: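 Cell line HG2L7.5c1 (human hepatoma, 20× DRE-luc). Plated, 5 h 37C, compound/DMSO added, 24 h 37C. CellTiter-Fluor 30 min 37C → fluorescence; then ONE-Glo 30 min RT → luminescence.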

[31] = qHTS assay to identify small molecule that activate the aryl hydrocarbon receptor (AhR) signaling pathway - cell viability counter screen (AID 743086)
Outline: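 HepG2-AhR-luc (HG2L7.5c1) cells, 4000/well, treated 24 h at 37 C with compound; viability measured as CellTiter-Fluor fluorescence after 30 min in the same wells as the luciferase read.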

[32] = molecular target: Peroxisome proliferator-activated receptor gamma (Homo sapiens) (UniProt P37231); experiment: qHTS assay to identify small molecule agonists of the peroxisome proliferator-activated receptor gamma (PPARg) signaling pathway (AID 743094; active = well fitted activation curve with a large enough effect in the signal ratio in the repeat runs, not every such curve was filed as active; the % refers to the signal ratio)
Sequence of Peroxisome proliferator-activated receptor gamma (Homo sapiens) (P37231 whole entry, looked up): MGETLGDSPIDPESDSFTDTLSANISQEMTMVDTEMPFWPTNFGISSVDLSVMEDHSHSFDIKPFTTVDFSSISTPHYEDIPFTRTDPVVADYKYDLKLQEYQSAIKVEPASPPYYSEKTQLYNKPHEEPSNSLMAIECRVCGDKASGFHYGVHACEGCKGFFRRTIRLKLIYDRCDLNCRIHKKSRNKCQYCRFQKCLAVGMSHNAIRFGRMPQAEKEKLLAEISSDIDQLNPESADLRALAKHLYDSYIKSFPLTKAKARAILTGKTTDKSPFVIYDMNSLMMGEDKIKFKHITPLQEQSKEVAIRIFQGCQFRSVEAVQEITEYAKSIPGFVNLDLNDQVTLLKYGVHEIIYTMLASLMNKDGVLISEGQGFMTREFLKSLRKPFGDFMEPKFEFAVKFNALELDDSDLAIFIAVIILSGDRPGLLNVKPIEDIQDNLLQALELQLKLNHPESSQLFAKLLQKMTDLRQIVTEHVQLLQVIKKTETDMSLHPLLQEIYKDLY
Outline: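 Following 5 h plating at 37C, PPARg-bla HEK293H cells receive compound or DMSO for 17 h; fluorescence intensity is recorded after LiveBLAzer B/G loading for 1 h at room temperature.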

[33] = qHTS assay to identify small molecule antagonists of the estrogen related receptor (ERR) signaling pathway - cell viability counter screen (AID 1224818); also: potency is read from the fitted curve at half-maximal effect;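 also: viability measured after 17.5 h of compound exposure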
Outline: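 In the same ERR cell assay, compound-treated wells (17.5 h, 37 C) were multiplexed with a fluorogenic viability reagent, CellTiter-Fluor, read after 30 min to flag cytotoxic substances.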

[34] = qHTS assay to identify small molecule antagonists of the estrogen related receptor (ERR) signaling pathway (AID 1224819; also: nearly all actives have a fitted effect of over 50% in size; also: potency is read from the fitted curve at half-maximal effect)
Outline: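 qHTS in ERR cells, 2,000/well, 1536 format. Cpd (DMSO) added after 6 h settle, 18 h 37 C. One-Glo luminescence, 30 min RT.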

[35] = qHTS assay to identify small molecule agonists of the estrogen related receptor (ERR) signaling pathway (AID 1224820)
Outline: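 Cells: ERR line from NTP, 2,000/well. Pre-incubation 6 h, 37 C/5% CO2. Compound (DMSO) pin transfer, 18 h 37 C. One-Glo, 30 min RT, luminescence.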

[36] = tested on: estrogen-related receptor alpha (ERRalpha) with PGC-1alpha coactivator, human; experiment: qHTS assay to identify small molecule antagonists of the estrogen related receptor signaling pathway with the pleiotropic PPARgamma coactivator (PGC) (AID 1224821; calls by dose curve; also: nearly all actives have a fitted effect of over 50% in size; also: potency is read from the fitted curve at half-maximal effect)
Outline: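 Luminescent read-out (One-Glo, 30 min at room temperature) following 18 h treatment of PGC/ERR cells at 37 C with compounds delivered in DMSO. Cells had settled 6 h at 37 C/5% CO2 before dosing.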

[37] = qHTS assay to identify small molecule antagonists of the estrogen related receptor signaling pathway with the pleiotropic PPARgamma coactivator (PGC) cell viability counter screen (AID 1224822; also: potency is read from the fitted curve at half-maximal effect)
Outline: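 Compounds in DMSO, with positive and negative controls, were applied to PGC/ERR cells (2,000/well) and left 17.5 h at 37 C before CellTiter-Fluor detection.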

[38] = qHTS assay to identify small molecule agonists of the estrogen related receptor signaling pathway with the pleiotropic PPARgamma coactivator (PGC) (AID 1224823)
Outline: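 Steps: plate PGC/ERR cells at 2,000 cells/well; incubate 6 h, 37 C/5% CO2; pin-transfer compounds (DMSO); incubate 18 h, 37 C; add One-Glo; 30 min RT; read luminescence.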

[39] = molecular target: Nuclear receptor subfamily 1 group I member 2 (Rattus norvegicus) (UniProt Q9R1A7); experiment: Rat pregnane X receptor (rPXR) activation by small molecules, qHTS assay (AID 1346983); settings: rPXR luciferase reporter cells, One-Glo luminescence, 24 h; max activation: stronger effect = higher value; also: nearly all actives have a fitted effect of over 20% in size
Sequence of Nuclear receptor subfamily 1 group I member 2 (Rattus norvegicus) (Q9R1A7 whole entry, looked up): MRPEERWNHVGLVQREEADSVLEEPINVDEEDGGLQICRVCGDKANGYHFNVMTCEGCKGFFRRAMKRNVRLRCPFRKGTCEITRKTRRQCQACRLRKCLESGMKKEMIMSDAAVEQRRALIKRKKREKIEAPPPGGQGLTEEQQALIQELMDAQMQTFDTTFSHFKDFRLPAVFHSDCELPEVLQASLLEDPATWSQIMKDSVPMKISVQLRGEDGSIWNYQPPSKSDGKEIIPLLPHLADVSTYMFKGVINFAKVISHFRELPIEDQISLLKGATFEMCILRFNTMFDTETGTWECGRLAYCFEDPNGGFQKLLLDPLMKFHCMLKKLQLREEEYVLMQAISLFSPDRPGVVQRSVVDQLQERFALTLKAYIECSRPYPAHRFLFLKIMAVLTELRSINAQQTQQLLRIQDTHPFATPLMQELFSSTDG
Outline: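 Cell-based rPXR activation assay: rPXR cells, 2,000 per well, rested 5hr at 37 C, then exposed to compounds in DMSO for 24 hr at 37 C. Luciferase activity read by One-Glo luminescence after 30 min at room temperature.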

[40] = molecular target: Nuclear receptor subfamily 1 group I member 2 (Homo sapiens) (UniProt O75469); experiment: CYP3A4 induction through human pregnane X receptor (PXR) by small molecules, qHTS assay (AID 1346984); also: nearly all actives have a fitted effect of over 40% in size
Outline: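 qHTS, concentration-response format: HepG2 DPX-2 line, PXR/CYP3A4-luc. Exposure 24 h, 37C. Substrate Luciferin-IPA 3uM final, 3 h. Detection One-Glo, 30 min RT.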

[41] = molecular target: Nuclear receptor subfamily 1 group I member 2 (Homo sapiens) (UniProt O75469); experiment: Human pregnane X receptor (PXR) activation by small molecules, qHTS assay (AID 1346985); also: nearly all actives have a fitted effect of over 40% in size
Outline: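 DPX-2 cells (HepG2 co-transfected with a PXR response element and a CYP3A4-promoter luciferase construct) were seeded at 2,000 per well, rested 5 hr at 37C, then exposed to DMSO-dissolved compounds for 24 hr. Activation was read as luciferase luminescence.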
% is scaled to controls: 0 for no effect and ±100 for the full control effect.

C[C@]12N[C@H](Cc3ccccc31)c1ccccc12
inactive: Potency [1] | Potency [2] | Potency [3] | Potency [4] | Potency [5] | outcome [6] | Potency [7] | Potency [8] | outcome [9] | Potency [10] | Potency [11] | Potency [12] | outcome [13] | outcome [14] | Potency [15] | Potency [16] | Potency [17] | Potency [18] | Potency [19] | Potency [20] | Potency [21] | Potency [22] | Potency [23] | Potency [24] | Potency [25] | Potency [26] | Potency [27] | Potency [28] | Potency [29] | Potency [30] | Potency [31] | Potency [32] | Potency [33] | Potency [34] | Potency [35] | Potency [36] | Potency [37] | Potency [38] | max activation [39] -5.86% | Potency [40] | Potency [41]

CC(=O)NBr
inactive: Potency [33] | Potency [34] | Potency [35] | Potency [36] | Potency [37] | Potency [38]

Cc1[nH]c2ccc(O)cc2c1CCN
inactive: Potency [33] | Potency [34] | Potency [35] | Potency [36] | Potency [37] | Potency [38]

O=C1/C(=C/c2ccccc2)C[C@@]2(O)[C@H]3Cc4ccc(O)c5c4[C@@]2(CCN3CC2CC2)[C@H]1O5
inactive: Potency [35] | Potency [38]
active: Potency [33] 8.74 µM | Potency [34] 2.37 µM | Potency [36] 2.2 µM | Potency [37] 6.19 µM

Clc1cc(I)cc(Cl)c1NC1=NCCN1
inactive: Potency [33] | Potency [34] | Potency [35] | Potency [36] | Potency [37] | Potency [38]

CC(=O)OCC1=C(C(=O)[O-])N2C(=O)[C@@H](NC(=O)CCC[C@@H](N)C(=O)[O-])[C@H]2SC1.[Zn+2]
inactive: Potency [33] | Potency [34] | Potency [35] | Potency [36] | Potency [37] | Potency [38]
